Measurements from the supplement of paper PMC4962491.
± gives the standard deviation of the averaged measurements.

Tested on: FaDu
Assay: mitochondrial oxygen consumption rate normalised to cell number, Z score vs plate DMSO wells; higher = higher oxygen consumption (negative = OCR reduction)
Details: treatment time 24 h, assay medium: 5 mM glucose, 5 mM pyruvate, 4 mM glutamine
Method: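 Secondary screen: FaDu cells were incubated 24 h with the top 130 primary hits at 0.08, 0.4, 2 or 10 uM. Mitochondrial-specific OCR (basal minus antimycin A) was measured on a Seahorse XF96 in medium with 5 mM glucose, 5 mM pyruvate and 4 mM glutamine and normalised to Hoechst cell number. OCR score = (OCR - mean of plate DMSO wells) / SD of plate DMSO wells. Three repeats.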
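Further: compound exposure in DMEM (4 mM L-glutamine, 5 mM glucose), antimycin A injected at 2 µM after the basal reading and its residual OCR subtracted from basal.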

## CCc1cc(Cl)c(OC)c(C(=O)NC[C@@H]2CCCN2CC)c1O
0.08 µM
  mitochondrial oxygen consumption rate normalised: 0.346 ± 0.99
0.4 µM
  mitochondrial oxygen consumption rate normalised: 1.18 ± 0.45
2 µM
  mitochondrial oxygen consumption rate normalised: 0.712 ± 2.1
10 µM
  mitochondrial oxygen consumption rate normalised: 0.556 ± 2.2

## CC(C)(C)CC(C)(C)c1ccc(OCCOCC[N+](C)(C)Cc2ccccc2)cc1
0.08 µM
  mitochondrial oxygen consumption rate normalised: -0.0571 ± 1.2
0.4 µM
  mitochondrial oxygen consumption rate normalised: 0.0149 ± 0.7
2 µM
  mitochondrial oxygen consumption rate normalised: -6.66 ± 0.41
10 µM
  mitochondrial oxygen consumption rate normalised: -13 ± 0.41

## Nc1nc(Cl)nc2c1ncn2[C@H]1C[C@H](O)[C@@H](CO)O1 [Cladribine]
0.08 µM
  mitochondrial oxygen consumption rate normalised: 0.0971 ± 0.62
0.4 µM
  mitochondrial oxygen consumption rate normalised: 1.11 ± 0.78
2 µM
  mitochondrial oxygen consumption rate normalised: 0.797 ± 2
10 µM
  mitochondrial oxygen consumption rate normalised: -0.553 ± 2.5

## Oc1c(Cl)cc(Cl)c(Cl)c1Cc1c(O)c(Cl)cc(Cl)c1Cl
0.08 µM
  mitochondrial oxygen consumption rate normalised: -0.831 ± 1.9
0.4 µM
  mitochondrial oxygen consumption rate normalised: 1.92 ± 0.93
2 µM
  mitochondrial oxygen consumption rate normalised: -2.48 ± 0.61
10 µM
  mitochondrial oxygen consumption rate normalised: -13.3 ± 0.45

## CC(=O)[C@H]1CC[C@H]2[C@@H]3CCC4=CC(=O)CC[C@]4(C)[C@H]3CC[C@]12C
0.08 µM
  mitochondrial oxygen consumption rate normalised: -0.339 ± 1.3
0.4 µM
  mitochondrial oxygen consumption rate normalised: 0.321 ± 0.92
2 µM
  mitochondrial oxygen consumption rate normalised: -0.631 ± 1.3
10 µM
  mitochondrial oxygen consumption rate normalised: -1.18 ± 0.26

## c1ccc2c(c1)CCCC2C1=NCCN1 (centres undefined)
0.08 µM
  mitochondrial oxygen consumption rate normalised: -1.42 ± 2.7
0.4 µM
  mitochondrial oxygen consumption rate normalised: -0.536 ± 1.1
2 µM
  mitochondrial oxygen consumption rate normalised: -0.793 ± 1
10 µM
  mitochondrial oxygen consumption rate normalised: -0.259 ± 1

## N=C(N)NC(=N)NCCc1ccccc1
0.08 µM
  mitochondrial oxygen consumption rate normalised: 0.684 ± 1.6
0.4 µM
  mitochondrial oxygen consumption rate normalised: 0.605 ± 0.9
2 µM
  mitochondrial oxygen consumption rate normalised: -0.479 ± 0.84
10 µM
  mitochondrial oxygen consumption rate normalised: -5.11 ± 1.6

## Oc1c(Br)cc(Br)c2cccnc12
0.08 µM
  mitochondrial oxygen consumption rate normalised: 0.816 ± 1.4
0.4 µM
  mitochondrial oxygen consumption rate normalised: 1.29 ± 1
2 µM
  mitochondrial oxygen consumption rate normalised: -0.243 ± 2.5
10 µM
  mitochondrial oxygen consumption rate normalised: -3.74 ± 2

## C=C1CC[C@H](O)C/C1=C/C=C1\CCC[C@]2(C)[C@@H]([C@H](C)/C=C/[C@H](C)C(C)C)CC[C@@H]12
0.08 µM
  mitochondrial oxygen consumption rate normalised: -1.49 ± 2.4
0.4 µM
  mitochondrial oxygen consumption rate normalised: -0.211 ± 0.41
2 µM
  mitochondrial oxygen consumption rate normalised: -1.83 ± 1.7
10 µM
  mitochondrial oxygen consumption rate normalised: -2.44 ± 1.9

## CO[C@H]1C[C@H](O[C@H]2[C@H](C)O[C@@H](O[C@@H]3/C(C)=C/C[C@@H]4C[C@@H](C[C@]5(C=C[C@H](C)[C@@H](C6CCCCC6)O5)O4)OC(=O)[C@@H]4C=C(C)[C@@H](O)[C@H]5OC/C(=C\C=C\[C@@H]3C)[C@]54O)C[C@@H]2OC)O[C@@H](C)[C@@H]1O
0.08 µM
  mitochondrial oxygen consumption rate normalised: 0.113 ± 1.2
0.4 µM
  mitochondrial oxygen consumption rate normalised: 1.33 ± 0.39
2 µM
  mitochondrial oxygen consumption rate normalised: -0.504 ± 1.2
10 µM
  mitochondrial oxygen consumption rate normalised: -2.82 ± 1.1

## CC(C)NCC(O)COc1ccc(CC(N)=O)cc1 (centres undefined)
0.08 µM
  mitochondrial oxygen consumption rate normalised: 0.23 ± 1.7
0.4 µM
  mitochondrial oxygen consumption rate normalised: 0.806 ± 0.77
2 µM
  mitochondrial oxygen consumption rate normalised: 0.178 ± 1
10 µM
  mitochondrial oxygen consumption rate normalised: -0.73 ± 1.5

## CCCCC(CC)CN=C(N)N=C(N)NCCCCCCNC(N)=NC(N)=NCC(CC)CCCC (centres undefined)
0.08 µM
  mitochondrial oxygen consumption rate normalised: -1.69 ± 0.36
0.4 µM
  mitochondrial oxygen consumption rate normalised: 1.12 ± 0.29
2 µM
  mitochondrial oxygen consumption rate normalised: -0.611 ± 2
10 µM
  mitochondrial oxygen consumption rate normalised: -10.4 ± 0.54

## CC(=O)Oc1ccccc1C(=O)Nc1ncc([N+](=O)[O-])s1
0.08 µM
  mitochondrial oxygen consumption rate normalised: 0.233 ± 1.2
0.4 µM
  mitochondrial oxygen consumption rate normalised: 1.38 ± 0.59
2 µM
  mitochondrial oxygen consumption rate normalised: 1.82 ± 0.7
10 µM
  mitochondrial oxygen consumption rate normalised: 1.49 ± 1.2

## COc1cc(O)c(C(=O)c2ccccc2)cc1S(=O)(=O)O
0.08 µM
  mitochondrial oxygen consumption rate normalised: 0.104 ± 1.6
0.4 µM
  mitochondrial oxygen consumption rate normalised: 1.17 ± 0.81
2 µM
  mitochondrial oxygen consumption rate normalised: -0.346 ± 2.5
10 µM
  mitochondrial oxygen consumption rate normalised: -1.77 ± 1

## C[C@@H]1O[C@@H](OC[C@H]2O[C@@H](Oc3c(-c4ccc(O)c(O)c4)oc4cc(O)cc(O)c4c3=O)[C@H](O)[C@@H](O)[C@@H]2O)[C@H](O)[C@H](O)[C@H]1O
0.08 µM
  mitochondrial oxygen consumption rate normalised: 0.0147 ± 1.7
0.4 µM
  mitochondrial oxygen consumption rate normalised: 1.67 ± 0.68
2 µM
  mitochondrial oxygen consumption rate normalised: -0.481 ± 2.6
10 µM
  mitochondrial oxygen consumption rate normalised: 1.74 ± 2.4

## C#C[C@]1(O)CC[C@H]2[C@@H]3CCC4=CC(=O)CC[C@@H]4[C@H]3CC[C@@]21CC
0.08 µM
  mitochondrial oxygen consumption rate normalised: 0.538 ± 0.4
0.4 µM
  mitochondrial oxygen consumption rate normalised: 1.49 ± 0.65
2 µM
  mitochondrial oxygen consumption rate normalised: 1.15 ± 0.96
10 µM
  mitochondrial oxygen consumption rate normalised: 1.62 ± 1.1
